Data taken from PubChem BioAssay.
For part of these data: Potency and affinity values are given separately. Calls of active or inactive are those of the source. A call without a number means that no potency is given here. Unless noted, how the calls were made is not given here.

Key:
[1] = molecular target: Cell division control protein 42 homolog (Homo sapiens) (UniProt P60953); assay: activated mutant Cdc42 GTP-binding inhibitors, dose response, biochemical, multiplex bead flow cytometry, Bodipy-FL-GTP (AID 1333;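 active means fitted half-maximal concentration within the tested dose range, moderate curve steepness, a statistically real signal drop, and little compound fluorescence or tag-binding interference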)
Sequence of Cell division control protein 42 homolog (Homo sapiens) (P60953 whole entry, looked up): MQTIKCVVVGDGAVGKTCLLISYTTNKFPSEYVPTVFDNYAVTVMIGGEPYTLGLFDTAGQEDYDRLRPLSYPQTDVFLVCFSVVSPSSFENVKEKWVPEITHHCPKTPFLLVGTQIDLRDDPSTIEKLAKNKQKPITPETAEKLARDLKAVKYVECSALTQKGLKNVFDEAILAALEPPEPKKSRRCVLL

[2] = molecular target: Cell division control protein 42 homolog (Homo sapiens) (UniProt P60953); assay: wildtype Cdc42 GTP-binding inhibitors, dose response, biochemical, multiplex bead flow cytometry, Bodipy-FL-GTP (AID 1334;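 active means fitted half-maximal concentration within the tested range, moderate curve steepness, significant signal drop, and little compound fluorescence or bead-linkage interference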); settings: bead-based flow cytometry, Bodipy-FL-GTP binding to GST-Cdc42; at 100 µM (top of the series) unless noted
[3] = molecular target: GTPase HRas (Homo sapiens) (UniProt P01112); assay: inhibitors of GTP binding to wildtype Ras, dose response, biochemical, multiplex bead flow cytometry (AID 1335;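 active means fitted half-maximal concentration within 10 nM to 100 µM, steepness 0.5 to 2, significant signal drop, low assay interference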); settings: bead-based flow cytometry, Bodipy-GTP binding to GST-Ras; at 100 µM (top of the series) unless noted
Sequence of GTPase HRas (Homo sapiens) (P01112 whole entry, looked up): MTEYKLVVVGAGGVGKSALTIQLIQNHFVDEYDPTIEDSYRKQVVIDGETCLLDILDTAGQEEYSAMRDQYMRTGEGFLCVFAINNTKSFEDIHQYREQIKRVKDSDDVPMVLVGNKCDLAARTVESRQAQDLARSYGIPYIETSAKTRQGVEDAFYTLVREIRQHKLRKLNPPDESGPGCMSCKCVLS

[4] = system: Ras-related protein Rab-7a (dog), GTP binding; assay: Rab7 GTP binding inhibitors, potency, dose response, biochemical, wildtype, multiplex bead flow cytometry (AID 1336)
[5] = molecular target: Ras-related C3 botulinum toxin substrate 1 (Homo sapiens) (UniProt P63000); assay: wildtype Rac1 GTP binding inhibitors, dose response, biochemical, multiplex bead flow cytometry (AID 1340;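 active means dose curve with midpoint inside tested range, moderate steepness, plateau gap beyond fit error, low compound glow and bead-link interference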); settings: GST-Rac1 beads, Bodipy-FL-GTP binding; at 100 µM (top of the series) unless noted
[6] = molecular target: GTPase HRas (Homo sapiens) (UniProt P01112); assay: activated Ras mutant GTP binding inhibitors, dose response, biochemical, multiplex bead flow cytometry (AID 1341;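 active means dose-response curve with midpoint inside the tested range, moderate steepness, significant amplitude and little compound fluorescence or bead-attachment interference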;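 further: GST-tagged constitutively activated Ras mutant immobilized on beads and multiplexed with other GTPases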)

SMILES	outcome [1]	fluorescence, percent of control (lower = inhibition) [2] [%]	GTP binding, percent of control [3] [%]	outcome [4]	GTP binding signal, raw median fluorescence (lower = inhibition) (MCF (arbitrary fluorescence units)) [5]	outcome [6]
CCCCn1c(SCC(=O)c2ccccc2)nc2c1c(=O)[nH]c(=O)n2C	inactive	48.7	61.3	inactive	197	inactive
Cc1ccc(Nc2n[nH]c(C)c2[N+](=O)[O-])c(C)c1	inactive	52.6	65.8	inactive	194	inactive
COc1cccc(N2CCN(C(=O)CCCCCNc3nc(=S)[nH]c4ccccc34)CC2)c1	inactive	38.1	79.5	inactive	264	inactive
CCN1C(=O)C(CC(=O)Nc2ccc(F)cc2)N(CCc2ccc(OC)cc2)C1=S (stereo unspecified)	inactive	33.8	78.6	inactive	239	inactive
CCOc1ccc(-n2nc3c(SCCN4CCCC4)nnc(C)c3c2C)cc1	inactive	57.3	71.4	inactive	230	inactive
Cc1ccc(C)c(CSc2ncccc2C(=O)O)c1	inactive	64.5	73.7	inactive	222	inactive
Cc1ccc(-c2csc3nc4c5ccccc5c(NCCCN5CCOCC5)nn4c(=O)c23)cc1	inactive	32	68.7	inactive	176	inactive
CCCCCn1nc(C(=O)OCC(=O)c2c(N)n(C)c(=O)n(C)c2=O)c2ccccc2c1=O	inactive	34	79.6	inactive	232	inactive
COc1cc2ccccc2cc1C(=O)NC(=S)Nc1cccc(C(=O)O)c1	inactive	33.8	83.3	inactive	174	inactive
CCC(OC(=O)c1cc2sccc2n1C)C(=O)NCc1ccco1 (stereo unspecified)	inactive	54.2	63	inactive	212	inactive
O=C(Cc1csc(Nc2nc(=S)[nH]c3ccccc23)n1)NCCCN1CCN(c2cccc(Cl)c2)CC1	inactive	34.3	75.8	inactive	192	inactive
C=C(C)COc1ccc(-c2n[nH]c(C)c2-c2ccc(Br)cc2)c(O)c1	inactive	32.9	78.5	inactive	265	inactive
Cc1noc(NS(=O)(=O)c2ccc(NC(=O)CSc3nnc4c(n3)[nH]c3ccccc34)cc2)c1C	inactive	21.2	32.7	inactive	41.2	inactive
COc1nc(Nc2ccc(O)cc2)nc(OC(C(F)(F)F)C(F)(F)F)n1	inactive	101	161	inactive	172	inactive
Cc1cc(N/N=C/c2ccc(O)cc2O)nc(-n2nc(C)cc2C)n1	inactive	41	53.3	inactive	141	inactive
CCOc1cc(/C=N/NC(=O)C(C)Sc2ccccc2)ccc1O (stereo unspecified)	inactive	31.8	73.5	inactive	165	inactive
COC(=O)c1ccccc1NC(=O)CSCC(=O)Nc1ccccc1OC	inactive	37.9	81.9	inactive	230	inactive
O=C1C2CC=CCC2C(=O)N1c1ncn[nH]1 (stereo unspecified)	inactive	97.2	161	inactive	189	inactive
CC(C)(C)CC(=O)NC(=S)NCc1ccco1	inactive	41.6	90.5	inactive	312	inactive
COc1ccccc1OCc1ccoc1C(=O)O	inactive	62.9	87	inactive	35.8	inactive
COc1ccc(/C=C2\N=C(SC)SC2=O)cc1OC	inactive	86.4	150	inactive	186	inactive
CCN1/C(=C/c2ccc3cc(C)ccc3[n+]2C)Sc2ccc3sccc3c21	inactive	41.6	74.4	inactive	263	inactive

SMILES	outcome [1]	fluorescence, percent of control (lower = inhibition) [2] [%]	GTP binding, percent of control [3] [%]	outcome [4]	GTP binding signal, raw median fluorescence (lower = inhibition) (MCF (arbitrary fluorescence units)) [5]	outcome [6]
COc1ccc(C(=O)Nc2nc3ccccc3[nH]2)cc1S(=O)(=O)N1CCOCC1	inactive	32.9	73.9	inactive	197	inactive
CCOc1ccc(-n2c(SCC(=O)NC(C)CC)nc3n[nH]c(C)c3c2=N)cc1 (stereo unspecified)	inactive	38.4	48.1	inactive	0	inactive
Cc1ccccc1NC(=O)CN1C(=O)S/C(=C\c2ccc(-c3cc(C(=O)O)ccc3C)o2)C1=O	inactive	30.5	77.4	inactive	258	inactive
O=C(O)C1(NCc2ccc(F)cc2)CCCCC1	inactive	62.4	89.4	inactive	33.6	inactive
Cc1cccc(CN2C(=O)N/C(=C/c3ccc(C)s3)C2=O)c1	inactive	72	82.5	inactive	201	inactive
COc1ccc(CN2C(=O)/C(=C/c3ccc(-c4ccc(Cl)c(C(=O)O)c4)o3)SC2=S)cc1	inactive	32.2	56	inactive	142	inactive
Cc1c(Cl)cccc1NS(=O)(=O)c1ccc2c(c1)C1C=CCC1C(c1ccc(C(=O)O)cc1)N2 (stereo unspecified)	inactive	22.3	72.9	inactive	222	inactive
C=CCc1cc(/C=C/c2nc(O)c([N+](=O)[O-])c(=O)[nH]2)cc(OC)c1O	inactive	31.5	77.1	inactive	177	inactive
COc1ccc(OCCN2C(=O)c3ccccc3C2=O)cc1	inactive	35.6	81.5	inactive	240	inactive
Cc1cc(C)n2nc(C(=O)Nc3cccc(S(=O)(=O)N4CCCC4)c3)nc2n1	inactive	33.5	78.7	inactive	227	inactive
O=c1[nH]c(N/N=C\c2ccc3c(c2)OCO3)nc2ccccc12	inactive	80.8	118	inactive	202	inactive
O=c1[nH]c2ccc(S(=O)(=O)NCc3ccccc3)cc2[nH]1	inactive	38.1	84.5	inactive	218	inactive
CN(C)/C=C(\C#N)C(N)=C(C#N)C#N	inactive	38.1	82.8	inactive	259	inactive
C=CCNc1nc(=S)[nH]c2cc(OC)c(OC)cc12	inactive	31.2	69.1	inactive	148	inactive
c1ccc(C2=Nn3c(nnc3-c3ccco3)SC2)cc1	inactive	34	81.7	inactive	183	inactive
CCOc1nnc(C)c2c(C)n(-c3ccc(Cl)cc3)nc12	inactive	52.2	66.3	inactive	197	inactive
COc1cc2nc(/C=C/c3ccc(N(C)C)cc3)sc2cc1SC	inactive	121	122	inactive	238	inactive
COc1ccc(CCNc2nc(=S)[nH]c3cc(OC)c(OC)cc23)cc1OC	inactive	25.9	57.9	inactive	111	inactive
O=C(Nc1cccc(Cl)c1)N1CCN(c2ncccn2)CC1	inactive	47.5	60.6	inactive	201	inactive
CC(=O)Nc1ccc(N2C(=O)c3ccc(C(=O)Nc4nnc(SCc5ccc(F)cc5)s4)cc3C2=O)cc1	inactive	43.1	92.1	inactive	253	inactive
CCNC(=O)c1cc2c(=O)n3cccc(C)c3nc2n(CCc2ccccc2)c1=N	inactive	74	113	inactive	126	inactive
N#C/C(=C\c1ccncc1)c1nc2ccccc2[nH]1	inactive	31	81.6	inactive	273	inactive

SMILES	outcome [1]	fluorescence, percent of control (lower = inhibition) [2] [%]	GTP binding, percent of control [3] [%]	outcome [4]	GTP binding signal, raw median fluorescence (lower = inhibition) (MCF (arbitrary fluorescence units)) [5]	outcome [6]
CNC(=S)N=Nc1c(O)[nH]c2ccccc12	inactive	36.2	47	inactive	128	inactive
CCCCCCCCSc1nnc2[nH]c(=O)cc(N)n12	inactive	33.4	79.8	inactive	241	inactive
Cc1ccc(Sc2ncccc2C(=O)O)c(C)c1	inactive	78	78.1	inactive	309	inactive
O=C(O)c1ccc(/C=N/NC(=O)c2cc(-c3ccc4c5c(cccc35)CC4)n[nH]2)cc1	inactive	28.2	71.2	inactive	151	inactive
COc1cccc(/C=C/C(=O)Nc2ccccc2N2CCOCC2)c1	inactive	33.2	83.5	inactive	243	inactive
O=C1CC(c2ccc(F)cc2)Sc2ccccc2N1 (stereo unspecified)	inactive	101	170	inactive	207	inactive
COc1cc2[nH]c(=S)nc(NCCc3ccc(S(N)(=O)=O)cc3)c2cc1OC	inactive	36.7	81.9	inactive	268	inactive
O=C(O)c1cccc(NCc2ccc3c(c2)OCO3)c1	inactive	64.9	88.8	inactive	41.9	inactive
Cc1c(C(=O)N/N=C/c2ccc(O)c(Br)c2)sc(N)c1C#N	inactive	27.1	64.7	inactive	151	inactive
COc1cccc(OCc2c(C)cccc2C)c1C(=O)O	inactive	56.5	209	inactive	52.5	inactive
Nc1nonc1C(=O)NCCN=Cc1cc(Cc2ccccc2)cc(Br)c1O	inactive	55.5	59	inactive	192	inactive
Cc1ccc(-c2nnc3c4ccccc4c(C)nn23)cc1S(=O)(=O)N1CCN(CCO)CC1	inactive	38.3	86.6	inactive	238	inactive
O=C(CCc1nc2ccccc2[nH]c1=O)OCC(=O)N1CCc2ccccc21	inactive	36.8	82.6	inactive	280	inactive
CN(Cc1ccccc1)c1ccc([N+](=O)[O-])cc1C(=O)O	inactive	41	87.3	inactive	276	inactive
O=C(COc1ncnc2cc([N+](=O)[O-])ccc12)NC(=O)NC1CCCCC1	inactive	31.6	70.8	inactive	153	inactive
Cc1cc(NCc2sc(C(=O)O)cc2C)ccc1Br	inactive	57.8	81.7	inactive	33.8	inactive
COc1cc(/C=C(/C#N)c2nc3ccccc3[nH]2)ccc1OCc1ccc(C(=O)O)o1	inactive	21.9	59.6	inactive	116	inactive
O=S(=O)(Nc1cccc(-c2cn3cccnc3n2)c1)c1ccc(F)cc1	inactive	36.5	46	inactive	0	inactive
O=C(Cn1nc(-c2ccccc2)c2ccccc2c1=O)Nc1ccccn1	inactive	45.6	58.1	inactive	194	inactive
COc1cc2[nH]c(=S)nc(NCCC(C)C)c2cc1OC	inactive	29.1	55.6	inactive	123	inactive
CS(=O)(=O)Nc1ccc(Br)cc1C(=O)c1ccccc1	inactive	46.4	59	inactive	205	inactive
Cc1cc2ccccn2c1C(=O)c1cccc([N+](=O)[O-])c1	inactive	34	81.2	inactive	250	inactive
